Assay results as given in PubChem BioAssay (NCATS).
Records with an inconclusive call do not appear. Unmarked numbers belong to inactive results. Calls follow the shape of the dose curve; as a rule, active = well fitted curve in the direction sought with a large enough effect; inconclusive = small, poorly fitted or top-dose-only effect, or another doubt; inactive = no such curve, though single readings can be large; an effect the other way counts as inactive or inconclusive.

System: not listed separately
Test: Validation screen for small molecules that induce genotoxicity in human embryonic kidney (HEK293T) cells expressing luciferase-tagged ELG1 (AID 493106); also: 0% is about no effect
Conditions: luminescence; series mostly up to 46.1 µM; activity change, positive = ELG1 induction: at the top concentration
Method in brief: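 Reporter-gene quantitative HTS in HEK293T cells carrying luciferase-tagged ELG1, whose level climbs under genotoxic stress. Compound exposure lasts 16 hr at 37 °C before luciferase detection.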

| SMILES | activity change, positive = ELG1 induction |
| --- | --- |
| NCCS(=O)O | -6.53% |
| N=C(N)SCCN | -3.7% |
| NC1(C(=O)O)CC1 | -5% |
| O=C(O)c1cc(=O)cc(C(=O)O)[nH]1 | -5.66% |
| c1ccc(C2CN3CCSC3=N2)cc1 (stereo not drawn) | -3.88% |

Molecular target: ATPase family AAA domain-containing protein 5 (Homo sapiens) (UniProt Q96QE3)
Sequence (Q96QE3 whole entry, looked up, the tested form may be a part): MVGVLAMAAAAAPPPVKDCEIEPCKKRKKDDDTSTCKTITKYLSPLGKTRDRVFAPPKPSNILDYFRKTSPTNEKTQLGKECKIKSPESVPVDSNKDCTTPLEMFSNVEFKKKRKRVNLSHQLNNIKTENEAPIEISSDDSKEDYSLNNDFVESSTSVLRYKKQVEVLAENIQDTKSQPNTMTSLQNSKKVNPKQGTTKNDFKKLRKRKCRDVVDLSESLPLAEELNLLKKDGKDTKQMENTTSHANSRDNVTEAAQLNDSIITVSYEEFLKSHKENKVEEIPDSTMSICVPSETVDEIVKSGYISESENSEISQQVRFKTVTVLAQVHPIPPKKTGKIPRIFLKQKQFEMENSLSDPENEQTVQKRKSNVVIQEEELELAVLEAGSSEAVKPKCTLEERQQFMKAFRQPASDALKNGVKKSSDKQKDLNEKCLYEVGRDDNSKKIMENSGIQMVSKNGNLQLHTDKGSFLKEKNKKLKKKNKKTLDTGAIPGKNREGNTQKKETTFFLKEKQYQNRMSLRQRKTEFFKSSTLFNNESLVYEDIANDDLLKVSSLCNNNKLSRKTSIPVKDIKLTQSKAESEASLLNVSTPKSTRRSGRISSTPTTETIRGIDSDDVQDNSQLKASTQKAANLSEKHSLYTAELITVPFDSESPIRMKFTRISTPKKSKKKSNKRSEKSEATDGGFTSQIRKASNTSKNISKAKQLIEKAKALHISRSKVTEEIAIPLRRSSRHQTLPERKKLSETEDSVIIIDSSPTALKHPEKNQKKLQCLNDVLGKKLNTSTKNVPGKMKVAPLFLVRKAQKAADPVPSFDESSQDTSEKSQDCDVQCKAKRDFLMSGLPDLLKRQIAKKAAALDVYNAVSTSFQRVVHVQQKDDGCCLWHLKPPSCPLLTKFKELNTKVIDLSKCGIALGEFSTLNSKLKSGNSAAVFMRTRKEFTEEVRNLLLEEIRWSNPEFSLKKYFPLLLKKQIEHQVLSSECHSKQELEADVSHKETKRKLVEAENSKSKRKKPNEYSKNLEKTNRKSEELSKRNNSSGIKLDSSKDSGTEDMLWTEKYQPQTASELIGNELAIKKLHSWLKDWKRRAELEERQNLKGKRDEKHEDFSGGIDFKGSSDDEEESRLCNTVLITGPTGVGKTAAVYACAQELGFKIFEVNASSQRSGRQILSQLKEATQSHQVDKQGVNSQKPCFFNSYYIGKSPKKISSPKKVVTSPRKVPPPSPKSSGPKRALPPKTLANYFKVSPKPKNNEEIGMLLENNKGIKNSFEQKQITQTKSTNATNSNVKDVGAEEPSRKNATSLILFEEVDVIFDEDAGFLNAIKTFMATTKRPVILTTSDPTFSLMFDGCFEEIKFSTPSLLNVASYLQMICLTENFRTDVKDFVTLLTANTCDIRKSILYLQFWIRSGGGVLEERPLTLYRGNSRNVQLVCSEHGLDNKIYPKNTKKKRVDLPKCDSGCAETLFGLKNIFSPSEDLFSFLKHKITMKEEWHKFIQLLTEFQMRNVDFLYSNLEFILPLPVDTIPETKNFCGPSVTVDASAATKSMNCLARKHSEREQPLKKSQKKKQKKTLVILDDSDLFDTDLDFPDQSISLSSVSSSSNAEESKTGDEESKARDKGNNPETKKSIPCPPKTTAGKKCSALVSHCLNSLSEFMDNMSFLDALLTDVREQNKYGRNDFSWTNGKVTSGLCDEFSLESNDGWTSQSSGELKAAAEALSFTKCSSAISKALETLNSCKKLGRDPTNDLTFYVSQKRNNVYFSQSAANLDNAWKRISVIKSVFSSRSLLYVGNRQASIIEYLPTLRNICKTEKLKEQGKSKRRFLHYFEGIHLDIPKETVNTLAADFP
Test: Validation screen for small molecules that inhibit ELG1-dependent DNA repair in human embryonic kidney (HEK293T) cells expressing luciferase-tagged ELG1 (AID 493107);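 also: cells co-treated with the DNA-damaging agent 5-fluorouridine alongside compound; % is scaled to controls: 0 for no effect and ±100 for the full control effect; inhibitors lower the ELG1-luciferase luminescence signal; nearly all actives have a fitted effect of over 70% in size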
Conditions: HEK293T ELG1-luciferase level, luminescence, 5-fluorouridine co-treatment, 16 h; series mostly up to 46.1 µM; activity change, negative = decrease: at the top concentration
Method in brief: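 Quantitative HTS in HEK293T cells carrying luciferase-tagged ELG1, stimulated with 5-fluorouridine alongside compound for 16 hr. Loss of luciferase signal marks inhibition of ELG1 response.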

| SMILES | activity change, negative = decrease |
| --- | --- |
| O=C(O)CCC(=O)N1CCCC1C(=O)O (stereo not drawn) | 26.1% |
| C=C(C)C1CC=C(C(=O)O)CC1 (stereo not drawn) | 16.6% |
| NCC(O)C1CCCCCCC1 (stereo not drawn) | 3.97% |
| NC(=O)CNCCC(c1ccccc1)c1ccccc1 | -2.15% |
| COc1ccccc1N1CCN(CCCNc2c(C)c(=O)n(C)c(=O)n2C)CC1 | 11.7% |
| C[C@@]1(C2CCCC2)Cc2cc(OCC(=O)O)c(Cl)c(Cl)c2C1=O | -9.61% |
| N[C@@H](CS(=O)O)C(=O)O | 10.7% |
| COC(=O)C(C)(N)Cc1ccc(O)cc1 (stereo not drawn) | 6.29% |
| O=C(O)/C(=C/c1c(C(=O)O)[nH]c2cc(Cl)cc(Cl)c12)c1ccccc1 | -0.346% |
| Cn1c(=O)[nH]c2ncn(C)c2c1=O | -0.0209% |
| CCCCCCCCCCCCCCCCCCOC[C@H](COP(=O)([O-])OCC[N+](C)(C)C)OC | 7.94% |
| O=C(O)/C=C/c1ccc(O)c(O)c1 | 4.92% |
| N[C@@H](Cc1ccc(O)c(I)c1)C(=O)O | 8.54% |
| NC(=O)c1cc[n+](CC2=C(C(=O)O)N3C(=O)[C@@H](NC(=O)[C@@H](c4ccccc4)S(=O)(=O)[O-])[C@H]3SC2)cc1 | -6.67% |
| O=[N+]([O-])c1cccc2cn[nH]c12 | -1.69% |
| c1ccc2nc(C3=NCCN3)ccc2c1 | 0.104% |
| COc1ccccc1N1CCN(CCCCNC(=O)c2ccc3ccccc3c2)CC1 | -1.16% |
| O=c1onc2n1-c1cc(Br)ccc1OC2 | 26.5% |
| CC(C)NC[C@H](O)COc1ccc(CC(N)=O)cc1 | 16.1% |

| SMILES | activity change, negative = decrease |
| --- | --- |
| NC(N)=NC(N)=Nc1ccccc1 | -3.98% |
| C#CCn1c(=O)c2c(ncn2C)n(C)c1=O | -4.74% |
| O=C(OCCN1CCOCC1)C1(c2ccccc2)CCCCC1 | -1.14% |
| CO/N=C(\C(=O)N[C@@H]1C(=O)N2C(C(=O)O)=C(CSc3nc(=O)c(O)nn3C)CSC12)c1csc(N)n1 (stereo partly drawn) | 8.44% |
| Nc1ccc(-c2nc3ccc(-c4nc5ccc(N)cc5[nH]4)cc3[nH]2)cc1 | -5.27% |
| CCC(=O)N1CCN(C(=O)c2ccccc2)CC1 | 0.587% |
| Nc1ccc(N2C(=O)c3ccccc3C2=O)c(Cl)c1 | 25.1% |
| NC(N)=N[C@@H](CCC(=O)O)C(=O)O | -0.887% |
| CC1CCN(CC[C@H]2CCCN2S(=O)(=O)c2cccc(O)c2)CC1 | -6.51% |
| Cc1nc(N=Nc2ccc(S(=O)(=O)O)cc2S(=O)(=O)O)c(COP(=O)(O)O)c(C=O)c1O | 9.25% |
| CC(C)Cn1c(=O)n(C)c(=O)c2[nH]cnc21 | 21.1% |
| NCCCNCCCCNCCCN | -4.39% |
| CCCCCCCCCC[Si](C)(C)CCC(=O)NC(Cc1ccc(C)cc1)c1ccccc1 (stereo not drawn) | -2.65% |
| CNc1ncnc2c1ncn2[C@H]1C[C@H](OP(=O)(O)O)[C@@H](COP(=O)(O)O)O1 | 8.68% |
| NCCS(=O)O | 4.02% |
| N=C(N)SCCN | 8.95% |
| NC1(C(=O)O)CC1 | 22.2% |
| O=C(O)c1cc(=O)cc(C(=O)O)[nH]1 | -9.78% |
| c1ccc(C2CN3CCSC3=N2)cc1 (stereo not drawn) | 5.34% |
